Experimental data: PubChem BioAssay

What was measured:
[1] = system: Botulinum neurotoxin type F light chain protease (Clostridium botulinum); assay: Clostridium botulinum type F light chain protease inhibitors, microsphere substrate cleavage, validation (AID 588459); conditions: multiplex microsphere protease substrate cleavage assay, flow cytometry; at 10 µM; active compounds read high
[2] = biological target: Botulinum neurotoxin type A (Clostridium botulinum) (UniProt P0DPI0); assay: BoNT/A light chain protease inhibitors, biochemical, multiplex microsphere flow cytometry, validation set (AID 588460); conditions: at 10 µM, active compounds read high
[3] = biological target: Lethal factor (Bacillus anthracis) (UniProt P15917); assay: Bacillus anthracis lethal factor inhibition, microsphere flow cytometry protease assay, validation at 10 µM (AID 588461); conditions: multiplex microsphere protease cleavage assay, active compounds read high

Measured: inhibition

CC(=O)[C@@]1(O)CC[C@H]2[C@@H]3C[C@H](C)C4=CC(=O)C=C[C@]4(C)[C@@]3(F)[C@@H](O)C[C@@]21C
inactive: [1] -1.5% | [2] -1.1% | [3] 5.2%

CC/C(=C1/C(=O)CC(C)(C)C(C(=O)OC)C1=O)N1CCCC1 (stereo unspecified)
inactive: [1] -4.4% | [2] -1.4% | [3] -9.3%

COc1ccc2c(c1OC)C(=O)N1C2SC[C@H]1C(=O)NC1CC(C)(C)NC(C)(C)C1 (stereo partly specified)
inactive: [1] 3.2% | [2] -0.5% | [3] -2.4%

COc1ccc2c(=O)c(-c3cnn(-c4ccccc4)c3)c(C)oc2c1
inactive: [1] -2.2% | [2] 0.9% | [3] 1.4%

CCCCCCC(=O)N(O)C1CC(=O)N(Cc2ccccc2)C1=O (stereo unspecified)
inactive: [1] 0.4% | [2] -0.7% | [3] 3.7%

CC(C)CCC1(CCNC(C)c2cccs2)CCOC(C)(C)C1 (stereo unspecified)
inactive: [1] -3.5% | [2] -0.9% | [3] -5.3%

Cn1c2[n+](c3ccc(Cl)cc3c1=O)Cc1ccccc1-2
inactive: [1] 0.8% | [2] -1% | [3] -7.8%

CC1(C)Cc2nc3oc4c(NCc5ccccc5)ncnc4c3cc2CO1
inactive: [1] 0.7% | [2] 0.2% | [3] 2.2%

CC(C)(C)N(Cc1ccccc1)C(=O)c1ccc(Br)o1
inactive: [1] -1.1% | [2] 0.8% | [3] 11.8%

COc1cccc(OCC(O)CO)c1 (stereo unspecified)
inactive: [1] -1.4% | [2] -1.1% | [3] -9.1%

O=[N+]([O-])c1ccc2cn[nH]c2c1
inactive: [1] 2.9% | [2] -0.5% | [3] 4%

Cn1c(=O)c2c(ncn2CCO)n(C)c1=O
inactive: [1] 1.2% | [2] -1.8% | [3] 1.7%

Cc1ccc(OCc2nc(-c3cccnc3)no2)cc1C
inactive: [1] -0.8% | [2] 0.4% | [3] -6.5%

COc1ccc(N2C(=O)[C@@H]3Cc4ccccc4CN3C2=O)cc1
inactive: [1] 1.7% | [2] 0.4% | [3] -0.7%

CC1=NN(C(=O)c2ccc(Br)cc2)C(O)(c2ccccc2)C1 (stereo unspecified)
inactive: [1] -2.9% | [2] -0.4% | [3] 4.5%

CC(=O)Nc1ccc(S(=O)(=O)c2ccc(N)cc2)cc1
inactive: [1] -3.7% | [2] -0.4% | [3] -3.2%

O=C(O)Cc1ccc(-c2ccccc2)cc1
inactive: [1] 0.5% | [2] -1.2% | [3] 0.5%

CCOC(=O)c1c(C)oc2c1C(=O)c1ccccc1C2=O
inactive: [1] 3.1% | [2] 1.4% | [3] -9.3%

COc1ccc(-c2nc3c(=O)n(C)c(=O)[nH]c3n2CCc2ccccc2)cc1
inactive: [1] 1.2% | [2] 0.2% | [3] -1.2%

N/C(=N\OC(=O)c1cccc(Br)c1)c1ccncc1
inactive: [1] 0.8% | [2] 0.4% | [3] -3.1%

COc1ccc(C2C(=O)c3ccccc3C2=O)cc1
inactive: [1] 0.5% | [2] -0.4% | [3] -3.8%

CCOC(=O)C1C2C=CC3(CN(c4ccc(Cl)c(F)c4)C(=O)C13)O2 (stereo unspecified)
inactive: [1] 2.9% | [2] -2.3% | [3] 6.8%

CO/N=C(\C(=O)N[C@@H]1C(=O)N2C(C(=O)O)=C(COC(C)=O)CS[C@H]12)c1csc(N)n1 (stereo in doubt)
inactive: [1] 2.7% | [2] -1.1% | [3] -5.4%

C[N+](C)(C)CCOP(=O)([O-])OC[C@H](O)CO
inactive: [1] 1.7% | [2] -0.4% | [3] 3.2%

Cc1ccccc1NC(=O)C1(C)Cc2ccccc2C(=O)O1 (stereo unspecified)
inactive: [1] 0.3% | [2] 0.5% | [3] -0.2%

C=C1C2(C(=O)Nc3ccc(SC(F)F)cc3)CCC(C2)C1(C)C (stereo unspecified)
inactive: [1] -1.3% | [2] -0.9% | [3] 1.3%

CN(C)CCN(Cc1cccs1)c1ccccn1
inactive: [1] 2.5% | [2] -0.3% | [3] -1.6%

Cc1ccc(S(=O)(=O)NC(=O)NN2CCCCCC2)cc1
inactive: [1] -4.6% | [2] -1.6% | [3] -4.1%

CC(=O)Oc1ccc(C2OC(=O)c3ccccc3N2C(C)=O)cc1 (stereo unspecified)
inactive: [1] 2% | [2] 0.3% | [3] 3.3%

COC(=O)C1=NN(C(=O)c2cccc(Br)c2)C(O)(c2ccc(Cl)cc2)C1 (stereo unspecified)
inactive: [1] 3.1% | [2] -0.5% | [3] 1.2%

CCN1/C(=C/C=C/C=C/c2sc3ccccc3[n+]2CC)Sc2ccccc21
inactive: [1] -1% | [2] 16.8% | [3] -36.6%

CC(C)c1ccc(OCc2ccc(C(=O)O)o2)cc1
inactive: [1] 0.6% | [2] -0.2% | [3] 2.5%

O=C(Nc1ccccc1)c1ccccc1CCc1ccccc1
inactive: [1] 0.9% | [2] -3.7% | [3] 3.9%

O=C(O)c1cnccn1
inactive: [1] -5.5% | [2] -1.6% | [3] -1.5%

Cn1cnc2c1c(=O)n(CC(O)CO)c(=O)n2C (stereo unspecified)
inactive: [1] -0.3% | [2] 0% | [3] -1.4%

Cc1ccc2c(c1)C(C)(C)[C@]1(C)NC(=O)CCN21
inactive: [1] -1.8% | [2] -0.2% | [3] 0%

CCCCC[C@H](O)/C=C/[C@@H]1[C@@H](C/C=C\CCCC(=O)O)[C@@H](O)C[C@H]1O
inactive: [1] -2.4% | [2] -1.9% | [3] -1.1%

COc1ccccc1/C=C/C(=O)c1c2c(c(C)[nH]c1=O)CCCC2
inactive: [1] -1.3% | [2] 0.5% | [3] -5.8%

Cc1ncc(C(=O)O)c(C(=O)O)c1N
inactive: [1] 0.4% | [2] -0.1% | [3] 2.4%

Cn1cc(CN2CCC(C(=O)N3CCCCC3)CC2)c(-c2ccccc2F)n1
inactive: [1] 4% | [2] 0.2% | [3] 4.5%

O=C(c1cc2cc(Br)ccc2o1)N1CCCC1
inactive: [1] -9.1% | [2] -4.2% | [3] -3.2%

COc1ccc(C2OC(=O)Cc3cc(OC)c(OC)cc32)cc1 (stereo unspecified)
inactive: [1] 3.2% | [2] 0.8% | [3] 2.9%

Cn1nc(-c2ccccn2)nc2c(=O)n(C)c(=O)nc1-2
inactive: [1] -0.9% | [2] 2.9% | [3] -13%

Cc1nc2cc3ccccc3cc2c(=O)[nH]1
inactive: [1] -2% | [2] 1.5% | [3] 3.7%

CC(C)COCC1CC2(CC(C)(c3csc(N)n3)OC2=O)C(=O)O1 (stereo unspecified)
inactive: [1] -3.2% | [2] -1.9% | [3] 9.1%

CCCCC(=O)O[C@H]1CC[C@H]2[C@@H]3CCc4cc(O)ccc4[C@H]3CC[C@]12C
inactive: [1] 0.5% | [2] 0.1% | [3] -1.7%

Cc1cc(OCC(=O)C(C)(C)C)c2c(C)c(C)c(=O)oc2c1
inactive: [1] -1.4% | [2] 0.5% | [3] 0.7%

COc1ccc(CNC(=O)C2CCN(C(=O)[C@@H](CC(C)C)NC(=O)OC(C)(C)C)CC2)cc1
inactive: [1] 1.1% | [2] -0.8% | [3] -3.7%

Cc1cc(C(=O)NC(CC(C)C)C(=O)O)cc(C)c1[N+](=O)[O-] (stereo unspecified)
inactive: [1] -4.1% | [2] -0.3% | [3] -5.7%

O=C(NC(CO)Cc1ccc([N+](=O)[O-])cc1)C(Cl)Cl (stereo unspecified)
inactive: [1] 0.6% | [2] -1.5% | [3] -1.4%

COc1cc(COc2ccc3c(C)c(Cc4ccccc4)c(=O)oc3c2)cc(OC)c1OC
inactive: [1] 3.5% | [2] 0.9% | [3] -2.3%

Cn1cc(/C=C/C(=O)c2ccccc2)c2ccccc21
inactive: [1] -4.2% | [2] -0.5% | [3] -5.4%

Cc1oc2ccc(OC(=O)c3cccs3)cc2c1C(=O)OC(C)C
inactive: [1] -0.1% | [2] -1.1% | [3] 3.1%

S=C(NCc1ccccc1)NCc1cccc(CNC(=S)NCc2ccccc2)c1
inactive: [1] -0.9% | [2] 0.7% | [3] -2.4%

CN(CCO)CC(O)Cn1cnc2c1c(=O)n(C)c(=O)n2C (stereo unspecified) (tested in a mixture with another compound)
inactive: [1] -0.4% | [2] 1.1% | [3] -3.6%

CC1CCc2cc(F)cc3c(=O)c(C(=O)O)cn1c23 (stereo unspecified)
inactive: [1] 3.2% | [2] 1.8% | [3] 3.5%

COc1cc(C(=O)N/C(=C\c2cn(C)c3ccccc23)C(=O)NCCCO)cc(OC)c1OC
inactive: [1] 2% | [2] -1.2% | [3] -2.5%

CN(C)CCCN1c2ccccc2Sc2ccccc21
inactive: [1] -0.5% | [2] -0.5% | [3] -3.7%

O=S(=O)(NCCCCCNS(=O)(=O)c1ccccc1)c1ccccc1
inactive: [1] 0.4% | [2] -0.1% | [3] -0.7%

COc1ccc(C(=O)/C=C2/c3ccccc3CC(C)(C)N2C)cc1
inactive: [1] -2.7% | [2] -1.8% | [3] -1.2%

O=C(CCCN1C(=O)/C(=C\c2cccs2)SC1=S)Nc1ccccn1
inactive: [1] 4% | [2] 5.2% | [3] 18.8%

CN(C)[C@@H]1C(=O)C(C(N)=O)=C(O)[C@@]2(O)C(=O)C3=C(O)c4c(O)ccc(Cl)c4[C@@H](O)[C@H]3C[C@@H]12
inactive: [1] -5.8% | [2] -0.3% | [3] -4.5%
